Compound activity (PubChem)
Shown is part of a subset that was picked to be rich in hits.
Marburg entry inh: blocks Marburg virus binding to or entry into cells; AID 540276; Marburg virus pseudotyped entry inhibition, cell reporter; 1.8% of 300,000 active; Potency, µM (highest dose often 37.8 µM), without a hit: at the highest dose activity change, negative = inhibition, actives largely listed as inhibitors; calls by dose curve; tested in HEK293 cells; also: potency is read from the fitted curve at half-maximal effect; % is scaled to controls: 0 for no effect and ±100 for the full control effect
CHX counter: affects cycloheximide protein synthesis inhibition readout, counter-screen. max response, %. cell reporter, cycloheximide protein synthesis inhibition counterscreen. 12% of 300,000 active; in the data active = max response mostly above about 13%, no sharp cut-off; inactive = mostly below about 14%; also: read at 38.3 µM for the half of the compounds with a filed dose; 0% is about no effect
Shiga toxin inh: blocks Shiga toxin action in Vero cells; Vero cells, Shiga toxin protein synthesis inhibition reporter; inhibition, % at 38.7 µM; 9.2% of 290,000 active; in the data active = inhibition mostly above about 28%, no sharp cut-off; inactive = mostly below about 43%; also: 0% is about no effect
Lassa entry inh: Lassa virus entry inhibition | 1.2% of 300,000 active | Lassa virus pseudotype entry inhibition, cell reporter | AID 540256 | Potency, µM (top dose mostly 37.9 µM), for the others: at the highest dose activity change, negative = inhibition, usual class: inhibitors; calls by dose curve; tested in HEK293 cells; also: potency is read from the fitted curve at half-maximal effect; % is scaled to controls: 0 for no effect and ±100 for the full control effect; nearly all actives have a fitted effect of over 50% in size
AMA1-RON2 inh: disrupts binding of P. falciparum AMA1 to RON2. AlphaScreen AMA1-biotinylated RON2 peptide binding. Potency, µM (titrated, usually from 58.2 µM), inactives show top-dose activity change, negative = inhibition, usual class: inhibitors. 0.2% of 360,000 active; active = well fitted inhibition curve with a large enough effect; inconclusive = small, poorly fitted or top-dose-only effect; inactive = no such curve, though single readings can be large or run the other way;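 also: potency is read from the fitted curve at half-maximal effect; 0% = vehicle wells and -100% = peptide control; nearly all actives have a fitted effect of over 45% in size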
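AMA1 (3D7) with his tag at 25 nM final met compounds first, then biotinylated RON2 peptide at 25 nM; detection used donor plus acceptor beads, 10 µg/mL apiece, read by AlphaScreen after 30 min at room temperature.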
Active calls of the source: *; ? = inconclusive; nt = no result shown; + = active, no number; [ ] = dose if it differs, or a comment.

SMILES	Marburg entry inh	CHX counter	Shiga toxin inh	Lassa entry inh	AMA1-RON2 inh
C=CCn1c(-c2cc3c(s2)CCC(CC)C3)n[nH]c1=S (stereo unspecified)	10%[46.1 µM]	24*	36	?	34%
Cc1ccnc(SCC(=O)Nc2sccc2C#N)n1	nt	12*	17	nt	-11%
CC(=O)Oc1ccc(C(=O)Cc2ccc3ccccc3n2)c(O)c1C	4%	26*	+	13%	-6%
CC1CC(C)CN(C(=O)c2cccc(N3C(=O)c4ccccc4C3=O)c2)C1 (stereo unspecified)	nt	nt	nt	nt	10%
CCCOC(=O)CC1C(=O)NCCN1C(=O)OC(C)(C)C (stereo unspecified)	-10%[46.1 µM]	1	-18	nt	5%
COCc1ccc(C(=O)N(C)CC2CCCN(CCc3ccc(OC)cc3)C2)o1 (stereo unspecified)	?	34*	77*	?	-3%
Cc1nc(S/C(=C/c2ccc(-c3cc(Cl)ccc3C)o2)C(=O)O)n[nH]1	nt	29*	103*	nt	109%
CCc1ccc(NC(=S)NC2CC3CCCC(C2)N3Cc2ccccc2)cc1 (stereo unspecified)	10µM*	8	11	?	-5%
Cc1ccc(C(=O)N2CCN(c3ccccc3)CC2)cc1C	-1%	27*	43*	-3%	0%
Cc1cc(C(=O)N/N=C/c2cccnc2)n[nH]1	-1%[46.1 µM]	2	22	1%[46.1 µM]	20%
CC(=O)c1ccc(NC(=S)NCc2ccco2)cc1	nt	36*	58*	nt	0%
Cn1c2ccccc2c2c(C(=O)N3CCN(c4ccccn4)CC3)cn(C3CCCC3)c(=O)c21	-24%	-5	-10	?	-14%
CN(CCC1CCCCO1)C(=O)CCc1nnc(CCCCc2ccccc2)o1 (stereo unspecified)	nt	17*	33	nt	-10%
CCOc1ccc(Br)cc1S(=O)(=O)Nc1cccc(S(=O)(=O)N(C)c2ccccc2)c1	7.9µM*	-1	-14	-28%	-2%
CC(=O)Nc1ccc(SCC(=O)c2ccc(Br)s2)cc1	-2%[46.1 µM]	21*	37*	10%	-18%
Clc1cccc(OCCN2CCN(CCOc3cccc(Cl)c3)CC2)c1	?	0	-13	?	18µM*
Cc1ccccc1NC(=O)C1CCCN1S(=O)(=O)c1ccccc1C(F)(F)F (stereo unspecified)	-12%	nt	nt	-2%	-3%
Cc1ccsc1/C=N/Nc1nc(=O)[nH]nc1C	?	34*	112*	18µM*	-51%
CNC(=O)c1cc(C(=O)c2ccc(C(F)(F)F)cc2F)c[nH]1	27%[46.1 µM]	19*	21	-1%	6%
CSCC[C@H](NC(=O)c1cccc(S(=O)(=O)N2CCCCC2)c1)c1nc2ccccc2[nH]1	?	nt	nt	?	-9%
COc1ccccc1N1CCN(/N=C/c2ccc([N+](=O)[O-])cc2)CC1	nt	21*	13	nt	-11%
Cc1cccc(-n2ncc3c(NCc4cccnc4)ncnc32)c1	nt	47*	77*	nt	1%
Cn1c(CC(=O)Nc2ccccc2)nnc1SCC(=O)Nc1ccc(N2CCOCC2)cc1	15%[46.1 µM]	39*	29	7%[46.1 µM]	-1%
CNc1c(N)c(=O)oc2ccccc12	?	7	18	6%	27%
CC(C)c1ccc(NC(=O)CSc2nc(=O)n(Cc3ccccn3)c3c2CCC3)cc1	nt	nt	nt	-35%[46.1 µM]	nt
SMILES	Marburg entry inh	CHX counter	Shiga toxin inh	Lassa entry inh	AMA1-RON2 inh
CCc1cc(C(=O)N2CCc3c([nH]c4ccccc34)C2c2ccc(OC)cc2F)no1 (stereo unspecified)	0.89µM*	-4	-5	?	-26%
O=C(Cc1ccc(Cl)c(Cl)c1)NC1CCCCCC1	17%[46.1 µM]	12*	79*	?	6%
O=S(=O)(Nc1ccncc1)c1cc(Cl)c(Cl)cc1Cl	nt	-3	-1	nt	10%
O=C(CSc1nnc(NC(=O)c2ccccc2F)s1)NC1CCCC1	10%[46.1 µM]	27*	65*	1%[46.1 µM]	-6%
O=C1/C(=C/c2ccc(O)c(O)c2)Oc2cc(O)ccc21	nt	-2	6	nt	-5%
O=C(CN(c1ccc(Br)cc1)S(=O)(=O)c1ccc(Cl)c([N+](=O)[O-])c1)NCCc1ccccc1	?	-2	-5	24%	4%
Cc1noc(C)c1S(=O)(=O)Nc1ccc2c(c1)C(=O)N([C@H](C)CO)C[C@H](C)[C@@H](CN(C)C(=O)NC1CCCCC1)O2	nt	nt	nt	nt	7%
Cc1cc(C)cc(N(CC(=O)NCC2CCCO2)C(=O)CCC(=O)Nc2nccs2)c1 (stereo unspecified)	-28%	-7	-5	1%	5%
CN(C)c1ccc(-c2nc3ccccc3c(=O)[nH]2)cc1	nt	36*	37*	nt	7%
O=C(Nc1ccccc1)c1ccc(Cl)c(S(=O)(=O)Nc2ccccc2)c1	?	nt	nt	-18%[46.1 µM]	nt
COc1cc(-c2nc3ccccn3c2/N=C/c2cccc(OC)c2O)ccc1O	25%[46.1 µM]	23*	54	6%	1%
COc1ccc(CCN2CCCC(CN(C)C(=O)c3ccoc3C)C2)cc1 (stereo unspecified)	1%	32*	40*	-10%	-12%
CC(C)(C)C1CCc2sc(-c3nnc(CCl)o3)cc2C1 (stereo unspecified)	nt	32*	72*	nt	68%
CC1(C)CC(=O)c2cnc(N3CCc4ccccc4C3)nc2C1	16%	24*	89*	?	21%
COc1ccc(-c2cn3cc(C(F)(F)F)cc(Cl)c3n2)cc1	?	56*	80*	?	-8%
O=C(Nc1cc(-c2ccccc2)[nH]n1)c1ccccc1	?	34*	79*	?	-13%
Cc1ccc(-n2c(=S)[nH]c3c(oc4ccccc43)c2=O)cc1	13%	40*	69*	4%	55%
CCCC[C@H](CCC(=O)Nc1ccc(C(=O)OC)cc1)C(=O)O	18%[46.1 µM]	nt	nt	nt	nt
O=C(Nc1nnc(CSCc2ccc(Cl)cc2)s1)c1cccc([N+](=O)[O-])c1	-6%	-2	-9	?	43%
CC[C@@H](C)[C@@H](CO[C@@H](Cc1ccccc1)C(=O)N[C@@H](CCS(C)(=O)=O)C(=O)OC(C)C)NC[C@@H](N)CS	nt	12	-7	nt	nt
CCN1C(=NCc2ccc(OC)cc2)NC(c2ccccc2)C(C(=O)OC)=C1C (stereo unspecified)	-22%[14.2 µM]	nt	nt	nt	nt
CN(C)C(=O)c1cc(C(=O)c2c(F)cccc2F)c[nH]1	15%[46.1 µM]	11	16	3%[46.1 µM]	-4%
O/N=C/c1cn(-c2ccccc2)nc1-c1ccccc1	?	14*	12	12%[46.1 µM]	4%
Cc1c(C(=O)NCCc2ccccc2)oc2ccc(S(=O)(=O)N3CCOCC3)cc12	18%	15*	15	?	13%
O=C(NCCc1ccccc1)c1nc(-c2cccs2)no1	23%[46.1 µM]	45*	90*	1%	12%
SMILES	Marburg entry inh	CHX counter	Shiga toxin inh	Lassa entry inh	AMA1-RON2 inh
Cn1cnc(S(=O)(=O)N2CCCC(C(=O)NCc3ccccc3)C2)c1 (stereo unspecified)	nt	nt	nt	2%[46.1 µM]	nt
CCC(c1nnnn1Cc1ccc(F)cc1)N1CCN(C2CCCCC2)CC1 (stereo unspecified)	13µM*	-2	-6	?	2%
NC(=O)c1ccc(N2CCNC(=O)C2)c([N+](=O)[O-])c1	14%[46.1 µM]	-1	-4	nt	4%
Cn1nccc1C(=O)N(CCN1CCCCC1)CC1CCCN(C2CCCC2)C1 (stereo unspecified)	?	23*	23	0%	19%
O=C(c1cc(-c2cccs2)on1)N1CCN(C(c2ccccc2)c2ccccc2)CC1	?	7	-2	?	-5%
O=S1(=O)CC(N2CC=CC2)CN1CCc1ccccc1 (stereo unspecified)	nt	nt	nt	8%[46.1 µM]	nt
COc1ccc2c(c1)C(=NO)c1cc(OC)ccc1-2	-24%	18*	22*	14%	-11%
COc1ccc(-c2oc3c(c2C#CC(C)(C)O)C(OC)CCC3)cc1 (stereo unspecified)	nt	nt	nt	nt	0%
